Measurements taken from PubChem BioAssay (EPA / NIEHS).
Where “and” joins values, the source holds several entries; their conditions need not be identical. Equal entries are not always repeated. Inconclusive results are not listed. More than one record can exist for a structure, and the calls need not agree. Calls of active or inactive are those of the source. Rule for the calls, unless noted: active = hit-call score of the fitted dose curve at least 0.9, where 1 is the maximum; inconclusive = response in the unintended direction; inactive = score below 0.9.

Key:
[1] = read-out: Signal transducer and activator of transcription 3 (Homo sapiens) (UniProt P40763); experiment: LTEA_HepaRG_STAT3: Life Technologies and Expression Analysis (LTEA) Assay for Signal transducer and activator of transcription (STAT3) using HepaRG (AID 2283529; active = hit-call score of the fitted dose curve at least 0.9, where 1 is the maximum; inactive = score below 0.9); settings: mRNA level, 48 h; actives raise or lower the signal
Summary of the method: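 HepaRG, 48 h exposure, 8-pt half-log series (top 100 uM), 0.5% DMSO vehicle, duplicates. Readout: STAT3 transcript by Fluidigm qRT-PCR, housekeeping-normalized; bidirectional fit vs DMSO baseline.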

[2] = read-out: solute carrier (SLCO1B1), SLCO1B1 (gene 10599); experiment: LTEA_HepaRG_SLCO1B1: Life Technologies and Expression Analysis (LTEA) Assay for solute carrier (SLCO1B1) using HepaRG (AID 2283530; active = hit-call score of the fitted dose curve at least 0.9, where 1 is the maximum; inactive = score below 0.9); settings: mRNA level, 48 h; actives raise or lower the signal
Summary of the method: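 Gain or loss of SLCO1B1 mRNA is fitted against the 0.5% DMSO vehicle in human HepaRG liver cells treated 48 h at up to 100 uM in half-log steps. Expression comes from qRT-PCR normalized to endogenous controls.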

[3] = read-out: sulfotransferase 2A1 (SULT2A1), SULT2A1 (gene 6822); experiment: LTEA_HepaRG_SULT2A1: Life Technologies and Expression Analysis (LTEA) Assay for sulfotransferase 2A1 (SULT2A1) using HepaRG (AID 2283531; active = hit-call score of the fitted dose curve at least 0.9, where 1 is the maximum; inactive = score below 0.9); settings: mRNA level, 48 h; actives raise or lower the signal
Summary of the method: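 Cells were plated and cultured 48 h, switched to serum-free induction medium, then dosed in duplicate for 48 h (8 concentrations, max 100 uM). RNA was isolated and SULT2A1 expression measured by qRT-PCR; gain or loss of signal fitted relative to DMSO.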

TIMP1, TIMP1 (gene 7076) = experiment: LTEA_HepaRG_TIMP1: Life Technologies and Expression Analysis (LTEA) Assay for TIMP1 using HepaRG (AID 2283534; active = hit-call score of the fitted dose curve at least 0.9, where 1 is the maximum; inactive = score below 0.9); settings: mRNA level, 48 h; actives raise or lower the signal
Summary of the method: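 We dosed human liver HepaRG cultures for 48 hours with up to 100 uM test chemical and measured TIMP1 expression by qRT-PCR. Activity in either direction is fitted relative to the 0.5% DMSO vehicle.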

[4] = read-out: Thyroid Hormone Responsive (THRSP), THRSP (gene 7069); experiment: LTEA_HepaRG_THRSP: Life Technologies and Expression Analysis (LTEA) Assay for Thyroid Hormone Responsive (THRSP) using HepaRG (AID 2283536; active = hit-call score of the fitted dose curve at least 0.9, where 1 is the maximum; inactive = score below 0.9); settings: mRNA level, 48 h; actives raise or lower the signal
Summary of the method: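 qRT-PCR read-out (Fluidigm TaqMan), housekeeping-normalized (ACTB/GAPDH/POLR2A). HepaRG, 48 h chemical exposure, 8-pt half-log series from 100 uM in 0.5% DMSO, duplicates. Bidirectional curve fit vs 0.5% DMSO baseline.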

[5] = read-out: Cellular tumor antigen p53 (Homo sapiens) (UniProt P04637); experiment: LTEA_HepaRG_TP53: Life Technologies and Expression Analysis (LTEA) Assay for Tumor Protein P53 (TP53) using HepaRG (AID 2283537; active = hit-call score of the fitted dose curve at least 0.9, where 1 is the maximum; inactive = score below 0.9); settings: mRNA level, 48 h; actives raise or lower the signal
Summary of the method: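 TP53 transcript measured by qRT-PCR, normalized to three housekeeping genes, after 48 h treatment of human HepaRG cultures with chemicals from 100 uM downward in half-log steps (0.5% DMSO vehicle, serum-free induction medium). Up- or down-regulation fitted against DMSO.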

[6] = read-out: UDP glucuronosyltransferase (UGT1A1), UGT1A1 (gene 54658); experiment: LTEA_HepaRG_UGT1A1: Life Technologies and Expression Analysis (LTEA) Assay for UDP glucuronosyltransferase (UGT1A1) using HepaRG (AID 2283538; active = hit-call score of the fitted dose curve at least 0.9, where 1 is the maximum; inactive = score below 0.9); settings: mRNA level, 48 h; actives raise or lower the signal
Summary of the method: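 mRNA induction or loss of UGT1A1, by TaqMan qRT-PCR, in duplicate HepaRG wells after 48 h exposure to half-log dilutions topping at 100 uM; DMSO (0.5%) served as baseline.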

[7] = read-out: UDP glucuronosyltransferase (UGT1A6), UGT1A6 (gene 54578); experiment: LTEA_HepaRG_UGT1A6: Life Technologies and Expression Analysis (LTEA) Assay for UDP glucuronosyltransferase (UGT1A6) using HepaRG (AID 2283539; active = hit-call score of the fitted dose curve at least 0.9, where 1 is the maximum; inactive = score below 0.9); settings: mRNA level, 48 h; actives raise or lower the signal
Summary of the method: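 Endpoint is UGT1A6 transcript induction or loss in a human liver cell line, quantified by TaqMan qRT-PCR 48 h after dosing. Concentrations ran from 100 uM downward in half-log steps in 0.5% DMSO; activity was fitted in both directions versus vehicle.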

[8] = read-out: X-box binding protein 1 (XBP1), XBP1 (gene 7494); experiment: LTEA_HepaRG_XBP1: Life Technologies and Expression Analysis (LTEA) Assay for X-box binding protein 1 (XBP1) using HepaRG (AID 2283540; active = hit-call score of the fitted dose curve at least 0.9, where 1 is the maximum; inactive = score below 0.9); settings: mRNA level, 48 h; actives raise or lower the signal
Summary of the method: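 Human HepaRG monolayers receive test chemical for 48 h across an eight-point half-log series starting at 100 uM. XBP1 mRNA gain or loss is scored against DMSO by qRT-PCR.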

[9] = LTEA_HepaRG_LDH_cytotoxicity: Cytotoxicity Assessment in the Life Technologies and Expression Analysis (LTEA) Assay (AID 2283563);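 for AC50: LDH activity released into spent culture medium as a marker of cell death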
Summary of the method: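 Human HepaRG hepatic cells are treated with test chemicals for 48 h at up to 100 uM in 0.5% DMSO. Cytotoxicity is scored from medium LDH against the vehicle control.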

[10] = ATG_XTT_Cytotoxicity: Cytotoxicity Assessment in the Attagene TRANS-FACTORIAL HepG2 Assay (AID 2283584)
Summary of the method: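 Transfect HepG2 with GAL4-UAS reporter units, dose compound, incubate 24 h, then measure viable cell number by XTT. Fit concentration response against DMSO baseline.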

[11] = TOX21_p53_BLA_p2_viability: Viability Assessment in the Tox21 HCT-116 p53 Agonism Beta-lactamase Assay, Phase 2 (AID 2283591);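 note: compound exposure lasted 16 h at 37 °C; actives lower the ATP signal meaning cytotoxicity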
Summary of the method: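 HCT116 p53-bla cells, 4000/well, dosed after 5 h plating (217-fold dilution of DMSO stocks) and incubated 16 h at 37C. Viability taken as cellular ATP by CellTiter-Glo luminescence after 30 min RT; signal loss marks cytotoxicity.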

[12] = molecular target: Cellular tumor antigen p53 (Homo sapiens) (UniProt P04637); experiment: TOX21_p53_BLA_p2_ratio: Tox21 HCT-116 p53 Agonism Beta-lactamase Assay, Ratio, Phase 2 (AID 2283592)
Summary of the method: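 Cleaved-to-uncleaved substrate ratio (460 vs 530 nm) measured in HCT116 cells with an inducible beta-lactamase reporter linked to p53 activity. Compounds incubated 16 h at 37C before 2 h room-temperature CCF4-AM loading.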

[13] = TOX21_p53_BLA_p3_viability: Viability Assessment in the Tox21 HCT-116 p53 Agonism Beta-lactamase Assay, Phase 3 (AID 2283593);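 note: cells exposed to compound for 16 h before reading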
Summary of the method: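 HCT116 cells, 4000/well, dosed 5 h after plating by pin transfer (217-fold dilution from DMSO stock) and incubated 16 h at 37C, 5% CO2. Viability read as ATP luminescence with CellTiter-Glo after 30 min at room temperature.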

[14] = molecular target: Cellular tumor antigen p53 (Homo sapiens) (UniProt P04637); experiment: TOX21_p53_BLA_p3_ratio: Tox21 HCT-116 p53 Agonism Beta-lactamase Assay, Ratio, Phase 3 (AID 2283596)
Summary of the method: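 Cells were seeded at 4000/well, rested 5 h at 37C, then dosed with DMSO compound solutions (217-fold dilution) for 16 h. CCF4-AM substrate was loaded for 2 h at room temperature, and the 460/530 nm emission ratio was fitted for gain of signal versus DMSO.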

[15] = TOX21_p53_BLA_p4_viability: Viability Assessment in the Tox21 HCT-116 p53 Agonism Beta-lactamase Assay, Phase 4 (AID 2283597);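 note: hits lower the luminescence signal meaning cytotoxicity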
Summary of the method: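 Viability is taken as cellular ATP: after 16 h compound exposure of HCT116 cells and a 2 h room-temperature CCF4-AM substrate step, CellTiter-Glo reagent is added and luminescence is measured 30 min later.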

[16] = molecular target: Cellular tumor antigen p53 (Homo sapiens) (UniProt P04637); experiment: TOX21_p53_BLA_p5_ratio: Tox21 HCT-116 p53 Agonism Beta-lactamase Assay, Ratio, Phase 5 (AID 2283599)
Summary of the method: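 HCT-116 p53-bla cells (4000/well) plated 5 h, dosed with compound (217-fold DMSO dilution) for 16 h at 37 C; CCF4-AM substrate 2 h at room temperature. Activity is the 460/530 nm emission ratio (405 nm excitation), fitted in gain-of-signal direction versus DMSO.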

[17] = read-out: Tumor necrosis factor receptor 1 (TNFRSF1A), TNFRSF1A (gene 7132); experiment: LTEA_HepaRG_TNFRSF1A: Life Technologies and Expression Analysis (LTEA) Assay for Tumor necrosis factor receptor 1 (TNFRSF1A) using HepaRG (AID 2283535; active = hit-call score of the fitted dose curve at least 0.9, where 1 is the maximum; inactive = score below 0.9); settings: mRNA level, 48 h; actives raise or lower the signal
Summary of the method: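 Expression of TNFRSF1A in human HepaRG liver cells was measured by qRT-PCR 48 h after chemical dosing (maximum 100 uM). Bidirectional curve fitting used 0.5% DMSO as baseline.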

[18] = read-out: Transforming Growth Factor (TGFB1), TGFB1 (gene 7040); experiment: LTEA_HepaRG_TGFB1: Life Technologies and Expression Analysis (LTEA) Assay for Transforming Growth Factor (TGFB1) Transporter using HepaRG (AID 2283533; active = hit-call score of the fitted dose curve at least 0.9, where 1 is the maximum; inactive = score below 0.9); settings: mRNA level, 48 h; actives raise or lower the signal
Summary of the method: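 Expression change of TGFB1 in human HepaRG cells is measured after a 48 h chemical exposure, up to 100 uM in 0.5% DMSO vehicle. Curves are fitted in both directions relative to the DMSO baseline.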

Signal transducer and activator of transcription 3 (Homo sapiens), sequence (P40763 whole entry, looked up): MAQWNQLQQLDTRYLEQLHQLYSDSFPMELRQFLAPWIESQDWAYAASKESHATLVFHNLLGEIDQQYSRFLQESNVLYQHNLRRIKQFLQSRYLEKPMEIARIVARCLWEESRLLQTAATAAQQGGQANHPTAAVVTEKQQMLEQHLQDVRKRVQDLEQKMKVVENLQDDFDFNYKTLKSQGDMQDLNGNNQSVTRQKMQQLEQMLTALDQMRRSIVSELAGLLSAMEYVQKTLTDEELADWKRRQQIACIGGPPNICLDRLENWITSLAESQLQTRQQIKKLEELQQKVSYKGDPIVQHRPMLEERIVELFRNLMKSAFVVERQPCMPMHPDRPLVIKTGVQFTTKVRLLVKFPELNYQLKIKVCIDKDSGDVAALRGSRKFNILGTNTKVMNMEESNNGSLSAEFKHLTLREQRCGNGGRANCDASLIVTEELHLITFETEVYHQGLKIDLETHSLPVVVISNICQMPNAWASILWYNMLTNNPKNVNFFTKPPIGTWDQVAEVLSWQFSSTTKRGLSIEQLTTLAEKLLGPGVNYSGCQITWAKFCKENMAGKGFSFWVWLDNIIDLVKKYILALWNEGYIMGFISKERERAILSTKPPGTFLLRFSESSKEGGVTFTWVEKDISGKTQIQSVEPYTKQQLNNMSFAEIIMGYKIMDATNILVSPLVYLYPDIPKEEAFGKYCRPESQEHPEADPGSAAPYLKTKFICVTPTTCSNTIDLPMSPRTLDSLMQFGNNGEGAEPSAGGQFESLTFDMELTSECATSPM
Cellular tumor antigen p53 (Homo sapiens), sequence (P04637 whole entry, looked up): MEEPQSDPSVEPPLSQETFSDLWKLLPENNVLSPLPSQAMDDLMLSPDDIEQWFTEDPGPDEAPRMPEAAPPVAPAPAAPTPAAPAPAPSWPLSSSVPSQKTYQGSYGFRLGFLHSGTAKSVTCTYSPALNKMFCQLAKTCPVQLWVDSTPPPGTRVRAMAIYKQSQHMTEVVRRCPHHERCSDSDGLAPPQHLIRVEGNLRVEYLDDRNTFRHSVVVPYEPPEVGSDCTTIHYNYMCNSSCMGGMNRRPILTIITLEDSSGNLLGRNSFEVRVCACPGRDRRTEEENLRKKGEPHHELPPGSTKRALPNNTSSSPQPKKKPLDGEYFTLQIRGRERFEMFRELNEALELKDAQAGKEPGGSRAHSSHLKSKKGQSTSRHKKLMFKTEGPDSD

With `Nc1ccc2c(c1)C(=O)c1ccccc1C2=O` as the compound, how does the outcome [1] read?
Its outcome is “inactive”.

What about the AC50 [2] of the same compound?
Its AC50 is 4.66 µM (active).

What about the outcome [3] of the same compound?
Its outcome is “inactive”.

What about the outcome (TIMP1, TIMP1 (gene 7076)) of the same compound?
Its outcome is “inactive”.

What about the AC50 [4] of the same compound?
Its AC50 is 6.08 µM (active).

And the AC50 [5]?
The AC50 was 18.2 µM (active).

What about the AC50 [6] of the same compound?
The AC50 was 7.74 µM (active).

What about the outcome [7] of the same compound?
The outcome was “inactive”.

What about the AC50 [8] of the same compound?
Its AC50 is 10.3 µM (active).

And the outcome [9]?
The outcome was “inactive”.

What about the outcome [10] of the same compound?
The outcome was “inactive”.

What about the outcome [11] of the same compound?
The outcome was “inactive”.

And the outcome [12]?
Its outcome is “inactive”.

And the outcome [13]?
The outcome was “inactive”.

What about the outcome [14] of the same compound?
Its outcome is “inactive”.

And the outcome [15]?
The outcome was “inactive”.

What about the outcome [16] of the same compound?
The outcome was “inactive”.

Which results are given for `O=c1[nH]cc(F)c(=O)[nH]1`?
outcome [1]: inactive; outcome [2]: inactive; outcome [3]: inactive; outcome (TIMP1, TIMP1 (gene 7076)): inactive; outcome [17]: inactive; AC50 [4]: 51 µM (active); outcome [5]: inactive; outcome [6]: inactive; outcome [7]: inactive; outcome [8]: inactive; outcome [9]: inactive; outcome [10]: inactive; AC50 [11]: 1.34 µM (active) and 1.39 µM (active); outcome [11]: inactive; AC50 [12]: 2.4 µM (active) and 1.97 µM (active) and 4.59 µM (active); AC50 [13]: 882 nM (active) and 2.38 µM (active); outcome [13]: inactive; AC50 [14]: 2.99 µM (active) and 2.3 µM (active) and 5.29 µM (active); AC50 [15]: 15.7 µM (active) and 9.55 µM (active); outcome [15]: inactive; AC50 [16]: 3.72 µM (active) and 3.09 µM (active) and 4.2 µM (active)

For `Cc1cccc(Nc2cc(Cl)nc(SCC(=O)O)n2)c1C`, which outcome [1] is on record?
The outcome was “inactive”.

What about the outcome [2] of the same compound?
Its outcome is “inactive”.

What about the outcome [3] of the same compound?
The outcome was “inactive”.

What about the outcome [18] of the same compound?
Its outcome is “inactive”.

And the outcome (TIMP1, TIMP1 (gene 7076))?
Its outcome is “inactive”.

And the outcome [17]?
Its outcome is “inactive”.

And the outcome [4]?
Its outcome is “inactive”.

And the outcome [5]?
The outcome was “inactive”.

And the AC50 [6]?
The AC50 was 50 µM (active).

And the outcome [7]?
The outcome was “inactive”.

What about the outcome [8] of the same compound?
Its outcome is “inactive”.

And the outcome [9]?
The outcome was “inactive”.

And the outcome [12]?
The outcome was “inactive”.

And the outcome [14]?
The outcome was “inactive”.

What about the outcome [15] of the same compound?
Its outcome is “inactive”.

What about the outcome [16] of the same compound?
The outcome was “inactive”.

For `CNCc1cc(F)ccc1Oc1ccc(Cl)c(Cl)c1`, which outcome [1] is on record?
Its outcome is “inactive”.

And the AC50 [2]?
Its AC50 is 82.6 µM (active).

And the AC50 [3]?
The AC50 was 84.2 µM (active).

What about the outcome [18] of the same compound?
Its outcome is “inactive”.

And the outcome (TIMP1, TIMP1 (gene 7076))?
Its outcome is “inactive”.

What about the outcome [17] of the same compound?
Its outcome is “inactive”.

And the outcome [4]?
The outcome was “inactive”.

And the outcome [5]?
Its outcome is “inactive”.

And the AC50 [6]?
The AC50 was 82.8 µM (active).

What about the AC50 [7] of the same compound?
Its AC50 is 74 µM (active).

What about the outcome [8] of the same compound?
The outcome was “inactive”.

And the AC50 [9]?
The AC50 was 81.7 µM (active).

What about the outcome [12] of the same compound?
Its outcome is “inactive”.

And the outcome [13]?
The outcome was “inactive”.

And the outcome [14]?
The outcome was “inactive”.

What about the outcome [15] of the same compound?
Its outcome is “inactive”.

And the outcome [16]?
Its outcome is “inactive”.
